# Screens from PubChem.
# Many of the other results were omitted from the sample, so hits are more common in it than they were.
# 12-LOX inh: Primary qHTS assay for inhibitors of human arachidonate 12S-lipoxygenase (ALOX12): Round 2; Polyunsaturated fatty acid lipoxygenase ALOX12 (Homo sapiens), P18054; purified 12hLO, xylenol orange hydroperoxide absorbance; Potency, µM (series often up to 108 µM), for the others: at the highest dose activity change, negative = inhibition, usual class: inhibitors; 580,000 compounds, 1.1% hits; note: % is set by controls: 0 for no effect and ±100 for the full control effect
# Target sequence (P18054 whole entry, looked up): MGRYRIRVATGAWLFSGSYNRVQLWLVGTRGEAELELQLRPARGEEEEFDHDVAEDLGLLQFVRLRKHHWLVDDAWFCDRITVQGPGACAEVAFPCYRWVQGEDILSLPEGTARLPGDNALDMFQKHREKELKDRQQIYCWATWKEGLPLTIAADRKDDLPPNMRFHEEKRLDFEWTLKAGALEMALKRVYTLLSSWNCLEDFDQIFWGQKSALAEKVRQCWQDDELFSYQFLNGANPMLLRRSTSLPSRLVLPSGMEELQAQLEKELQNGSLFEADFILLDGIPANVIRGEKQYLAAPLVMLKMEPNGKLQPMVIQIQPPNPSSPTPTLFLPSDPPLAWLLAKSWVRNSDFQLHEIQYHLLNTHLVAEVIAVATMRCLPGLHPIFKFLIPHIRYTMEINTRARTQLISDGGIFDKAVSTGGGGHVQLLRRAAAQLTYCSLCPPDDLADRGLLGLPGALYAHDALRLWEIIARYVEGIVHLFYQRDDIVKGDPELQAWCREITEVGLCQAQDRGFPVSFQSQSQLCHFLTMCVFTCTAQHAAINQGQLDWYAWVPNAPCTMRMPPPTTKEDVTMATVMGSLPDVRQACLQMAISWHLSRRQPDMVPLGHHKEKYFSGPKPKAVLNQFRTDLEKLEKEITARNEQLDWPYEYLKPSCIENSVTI
#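 Purified human 12hLO (150 nM final) in 25 mM Hepes, 0.01% Triton X-100, pH 7.0 was preincubated 15 min at room temperature with compound. Then 40 uM arachidonic acid was added, 30 min. Hydroperoxide was read by Fe-XO absorbance ratio 573/405 nm.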
# GRP78 ERSR act: qHTS for Inducers of the Endoplasmic Reticulum Stress Response (ERSR) in Human Glioma: qHTS | U87-MG GRP78 promoter luciferase reporter, 16 h | Potency, µM, for the others: at the highest dose activation, actives largely listed as activators | 420,000 compounds, 0.02% hits; note: series mostly up to about 76 µM; % of control where 0% means no effect; nearly all actives have a fitted effect of over 35% in size
#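 Stably transfected U87-MG glioma cells carrying a GRP78-based luciferase sensor; 16 h compound incubation. Luminescence end-point read 10 min after Bright-Glo addition at room temperature.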
# Sfp PPTase inh: qHTS Assay for Inhibitors of Bacillus subtilis Sfp phosphopantetheinyl transferase (PPTase); Potency, µM, inactives show largest response in the series, negative = inhibition, usual class: inhibitors; Biochemical Sfp PPTase activity, qHTS; 4'-phosphopantetheinyl transferase ffp (Bacillus subtilis), Q9F4F7; 310,000 compounds, 3.5% hits;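 note: the enzyme is Sfp with the accession as filed and its product quenches rhodamine fluorescence; 0% = enzyme reaction without inhibitor and -100% = no enzyme wells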
#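 Fluorescence-quenching assay: 15 nM Sfp-PPTase preincubated 15 min at room temperature with compound, then 5 uM rhodamine-CoA and 12.5 uM BHQ-2-labelled YbbR peptide added. Fluorescence (ex 525/em 598 nm) read at start and after 30 min; difference gives rate.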
# VDR inh: Inhibitors of the vitamin D receptor (VDR): qHTS; Vitamin D3 receptor (Homo sapiens), P11473; VDR-SRC2-3 peptide fluorescence polarization, 2 h; Potency, µM, for the others: max response, negative = inhibition, hits mostly inhibitors; 400,000 compounds, 0.93% hits; note: % is set by controls: 0 for no effect and ±100 for the full control effect
#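 FP read-out; VDR + SRC2-3 coactivator peptide; 23 nl compound by pintool; 2 h RT incubation; reagents held at 4 deg C, protected from light.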
# G9a block: qHTS Assay for Inhibitors of Histone Lysine Methyltransferase G9a | Histone-lysine N-methyltransferase EHMT2 (Homo sapiens), Q96KQ7 | G9a H3K9 monomethylation, AlphaScreen, 2 h | Potency, µM (highest dose often 102 µM), without a hit: at the highest dose activity, negative = inhibition, most hits filed as inhibitors | 350,000 compounds, 8.8% hits; note: % is set by controls: 0 for no effect and ±100 for the full control effect; nearly all actives have a fitted effect of over 75% in size
#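 Chemiluminescent proximity detection of H3K9 monomethylation, read after 10 min bead incubation in the dark. Reaction: 20 nM G9a, 500 nM biotin-H3K9 peptide, 20 uM SAM cofactor, 2 h, room temperature, following 15 min enzyme-compound preincubation.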
# * hit, by the source's call; ? = inconclusive; . = no result shown; ! = a repeat was not active; [ ] = remark or other dose. Calls come from the whole dose curve; as a rule, active = well fitted curve in the direction sought with a large enough effect; inconclusive = small, poorly fitted or top-dose-only effect, or another doubt; inactive = no such curve, though single readings can be large; an effect the other way counts as inactive or inconclusive. Potency is the fitted concentration of half-maximal effect.
SMILES,12-LOX inh,GRP78 ERSR act,Sfp PPTase inh,VDR inh,G9a block
S=C(NCCc1ccccc1)NCc1cccc(Cl)c1,.,?,-1%,6%,8.9µM*
Cc1ccc(/C(O)=C2\C(=O)C(=O)N(CCc3c[nH]c4ccccc34)C2c2cccnc2)cc1 (stereo not drawn),-7%,-4%,12%,-8%,50µM*
COC(=O)CNC(=O)c1cc(C)ccc1C,-8%,.,.,.,.
COc1cc(-c2ccc(Nc3ccccc3C(=O)O)c(OC)c2)ccc1Nc1ccccc1C(=O)O,35µM*,8%,50µM*,?,0.79µM*
c1ccc(-c2ccccc2OCCCCN2CCCCC2)cc1,-36%,-5%,-12%,-2%,13µM*
CC(NC(=O)C1CCN(c2cc(C(F)(F)F)ncn2)CC1)c1ccccc1 (stereo not drawn),45µM*,.,.,.,.
CC(C)c1ccccc1OCCCCCN1CCOCC1,?,-3%,.,0%,.
COc1cc2c(cc1OC)C(c1ccc(SC)cc1)CC(=O)N2 (stereo not drawn),14%,-3%,89µM*,2%,.
C=C1C(=O)C23C(O)C1CCC2C12CCCC(C)(COC(C)=O)C1C(O)C3(O)OC2 (stereo not drawn),2%,-14%,.,25µM*,.
CCOC(=O)/C=C/S(=O)(=O)c1ccc(NC(C)=O)cc1,0%,-16%,40µM*,?,25µM*
O=S1(=O)CCC(NC(=S)NCCNC(=S)NC2CCS(=O)(=O)C2)C1 (stereo not drawn),-1%,-3%,?,?,50µM*
Cc1cccc(OCc2nc3c(C)cccc3[nH]2)c1,-7%,.,.,.,.
c1ccc(-c2cc(-c3ccncc3)nc3ccc4ccccc4c23)cc1,-5%,-2%,56µM*,-10%,29%[59 µM]
COc1ccc(CNc2ncnc3cc(OC)c(OC)cc23)cc1,0%,0%,1%,-9%,40µM*
CCC(=O)NCCc1sc(-c2ccc(F)cc2)nc1C,-2%,.,.,.,.
CS(=O)(=O)N1CCN(CC(=O)Nc2sc3c(c2C#N)CCCC3)CC1,-3%,.,.,.,.
CCc1nc2ccc(Cc3ccc4nc(CC)[nH]c4c3)cc2[nH]1,9%,-1%,9%,-12%,45µM*
CC1CCN(S(=O)(=O)c2cc3cc(F)ccc3oc2=O)CC1,0%,.,.,.,.
CCN(CC)S(=O)(=O)c1cccc(-c2n[nH]c(=S)n2C)c1,-34%,-1%,-5%,-13%,?
CC1(C(=O)NCCN2CCCCC2)CCCCC(=O)N1 (stereo not drawn),25%,.,.,.,.
CN(C)c1ccc(NC(=O)Nc2ccc3snnc3c2)cc1,11%,1%,-5%,-4%,1.3µM*
O=C(N/N=C(\c1ccccc1)c1cccnc1)c1cc(O)ccc1O,-29%,.,?,.,10µM*
Cn1cc(/C=C/C(=O)c2ccccc2)c2ccccc21,0%,-13%,50µM*,5%,10%[59 µM]
COc1ccc(/C=C/c2ccc3cccc([N+](=O)[O-])c3n2)cc1OC,-3%,.,.,.,.
CCOc1ccc(CNC(=S)N/N=C\c2ccc([N+](=O)[O-])cc2)cc1,?,-1%,56µM*,-8%,?
SMILES,12-LOX inh,GRP78 ERSR act,Sfp PPTase inh,VDR inh,G9a block
C=CCSc1nnc(NC(=O)CSc2nc3ccccc3[nH]2)s1,-5%,6%,17%,-2%,1.8µM*
CCCCN(CC)Cc1c(C)[nH]c2ccc(Br)cc2c1=O,21%,.,.,.,.
Cc1ccc(S(=O)(=O)CNC(=S)c2ccc3ccccc3c2)cc1,?,2%,56µM*,-27%,8.9µM*
CN1CCN(c2ccc(S(=O)(=O)N3CCCCC3)cc2NC(=O)Cc2c(F)cccc2Cl)CC1,?,-5%,.,2%,45µM*
CCN1CCN(C(=O)C(=O)c2cn(CC(=O)N3CCCCCC3)c3ccccc23)CC1,-6%,-2%,0%,-4%,50µM*
CCOC(=O)CSc1n[nH]c(-c2cccnc2)n1,?,-2%,10%,-2%,17%
Cc1ccccc1C(CC(=O)Nc1cccc(-c2ccno2)c1)n1cccc1 (stereo not drawn),-6%,.,.,.,.
CC(NC(=O)C1CCCCC1)C1CCCO1 (stereo not drawn),10%,.,.,.,.
CC(=O)Nc1ccc2sn(-c3ccccc3)c(=O)c2c1,1.1µM*,-11%,.,.,.
Cc1ccc(N2C(=O)CCS2(=O)=O)cc1S(=O)(=O)NC1CCCC1,-18%,.,.,.,.
C/C(CC(=O)Nc1ccc(N(C)C)cc1)=N\NC(=O)c1cnccn1,7%,0%,56µM*,-2%,?
C#CCn1cc(/C=N/NC(=O)COc2cccc3cccnc23)c2ccccc21,-27%,-7%,-28%,-8%,3.2µM*
Cn1c(-c2ccc(F)cc2)cnc1SCC(=O)Nc1ccccc1N1CCOCC1,0%,4%,-4%,-5%,45µM*
CC(=O)N[C@@H](CSC/C=C(\C)CC/C=C(\C)CCC=C(C)C)C(=O)O,.,-1%,?,50µM*!,-7%[59 µM]
CCc1noc(C)c1C(=O)Nc1cccc(S(=O)(=O)N2CCCCCC2)c1,-45%,-3%,.,-10%,8.9µM*
FC(F)(F)c1ccc(Cl)c(N/N=C/c2ccc(OCc3ccccc3)cc2)c1,2.5µM*,.,.,.,.
CCNC(=O)NC[C@@H]1C=C(C)[C@H](CC(=O)NCCN(C)C)C[C@H]1C(C)C,25%[176 µM],.,.,.,.
COc1ccc2cnn(CC(=O)Nc3cccc(F)c3)c(=O)c2c1OC,6%,.,.,.,.
CN(Cc1ccccc1)C(=O)C1CCN(Cc2ccc(F)cc2)CC1,?,-6%,-10%,-2%,7.9µM*
N#CC1=C(N)Oc2ccc3ccccc3c2C1c1cccnc1 (stereo not drawn),9%,-6%,2%,0%,45µM*
Cc1[nH]nc2c1C(c1c(F)cccc1Cl)C1=C(COC1=O)N2 (stereo not drawn),-40%,.,.,.,.
Cc1nc(NC(=O)c2ccco2)sc1-c1csc(Nc2ccc(Cl)cc2Cl)n1,?,4%,-4%,6%,?
